Screening results as filed in PubChem BioAssay.
TDP1 cell noCPT = qHTS for Inhibitors of human tyrosyl-DNA phosphodiesterase 1 (TDP1): qHTS in cells in absence of CPT; DT40 Tdp1-/- hTDP1 cells, no CPT, ATP luminescence, 48 h; hit rate 15% among 420,000; Potency, µM (top dose mostly 46.2 µM), inactives show at the top dose activity change, negative = growth inhibition, usual class: inhibitors; AID 686978, 2013; note: potency is the fitted concentration of half-maximal effect; % is set by controls: 0 for no effect and ±100 for the full control effect; nearly all actives have a fitted effect of over 55% in size
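Stably hTDP1-transfected Tdp1-null chicken DT40 cells were treated with library compounds minus camptothecin and grown for at least 48 hr at 37 °C, after which cellular ATP was quantified by luminescence.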
DT40 TDP1 CPT = qHTS for Inhibitors of human tyrosyl-DNA phosphodiesterase 1 (TDP1): qHTS in cells in presence of CPT; hit rate 12% among 420,000; chicken DT40 Tdp1-/-;hTDP1 cells + 20 nM CPT, ATP luminescence, 48 h; Potency, µM (series often up to 46.2 µM), for inactives: at the highest dose activity change, negative = growth inhibition, most hits filed as inhibitors; note: potency is the fitted concentration of half-maximal effect; % is set by controls: 0 for no effect and ±100 for the full control effect; nearly all actives have a fitted effect of over 55% in size
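Chicken DT40 Tdp1-/- cells stably complemented with human TDP1 were seeded at 400 cells/well in medium containing 20 nM camptothecin, exposed to pin-transferred compounds, and grown at 37 °C for at least 48 hr. Viability was read as ATP luminescence.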
DRD3 agonist = qHTS of D3 Dopamine Receptor Agonist: qHTS. D(3) dopamine receptor (Homo sapiens), P35462. D3R DiscoveRx beta-arrestin cells, luminescence, 90 min. max activation, %. hit rate 0.58% among 410,000. AID 652048, 2013; in the data active = max activation above about 30%; note: 0% is about no effect
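Agonist-mode cell screen: cells plated at 1500/well and incubated overnight at 37 °C, then exposed to library compounds for 90 min at 37 °C. Detection reagent was added for 30–60 min at room temperature, and luminescence was read.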
IL1B secr inh = qHTS for Inhibitors of Inflammasome Signaling: IL-1-beta AlphaLISA Primary Screen | THP-1 LPS/ATP IL-1B secretion, AlphaLISA, 16 h; hits give low values | activity change, % at 57.5 µM | hit rate 4.7% among 360,000 | AID 743279, 2014; in the data active = activity change below about -50%; inconclusive = mostly about -30% to -49%; note: % is set by controls: 0 for no effect and ±100 for the full control effect
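THP-1 cells pretreated 1 hr with compounds (up to 57.5 uM final), then stimulated with LPS (250 ng/mL final) plus ATP (1.25 mM final); secreted IL-1B measured by AlphaLISA after 16 hr, decreased signal indicating inhibition.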
D3 antag = qHTS of D3 Dopamine Receptor Antagonist: qHTS | D3R cells, DiscoveRx beta-arrestin luminescence, antagonist mode; hits give low values | max response, negative = inhibition, % | hit rate 2.5% among 360,000; in the data active = max response below about -50%; inconclusive = no clear call, values can overlap the other calls; note: % is set by controls: 0 for no effect and ±100 for the full control effect
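Cells expressing the human receptor were seeded at 1500 cells/well, incubated overnight at 37 degrees C in 5% CO2, then exposed to library compounds with dopamine controls for 90 minutes at 37 degrees C before luminescent detection.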
ClpP mod = qHTS Assay for Activators of ClpP | AID 651965, 2013 | Potency, µM (series often up to 57.5 µM), inactives show at the highest dose activity change, negative = active | purified B. subtilis ClpP, FRET peptide cleavage, 20 min | hit rate 1.9% among 340,000 | ATP-dependent Clp protease proteolytic subunit (Bacillus subtilis (strain 168)), P80244; active = well fitted falling curve with a large enough effect; inconclusive = small, poorly fitted or top-dose-only effect; inactive = no such curve, though single readings can be large or run the other way; note: potency is the fitted concentration of half-maximal effect; the source files actives as falling curves though it sought activators and does not explain the sign; nearly all actives have a fitted effect of over 65% in size
Target sequence (P80244 whole entry, looked up): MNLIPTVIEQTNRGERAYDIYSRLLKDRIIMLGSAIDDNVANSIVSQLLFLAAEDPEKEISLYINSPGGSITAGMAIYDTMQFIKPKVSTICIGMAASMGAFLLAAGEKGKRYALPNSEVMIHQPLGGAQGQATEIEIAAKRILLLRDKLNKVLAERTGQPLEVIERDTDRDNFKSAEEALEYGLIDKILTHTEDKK
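Buffer: 100 mM Tris/HCl pH8, 100 mM KCl, 0.05% low protease BSA, 2.5% glycerol, 0.01% Tween-20. ClpP 10 microg/mL final; 20 min RT; delta FRET normalized to ADEP and DMSO controls.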
Starred values were filed as active, the others as inactive; ? = inconclusive; . = no result shown; [ ] = another dose, or the depositor's remark. Sampled rows, rich in hits. Any-hit rate of the full collection: about 21%. Unless noted, calls come from the whole dose curve; as a rule, active = well fitted inhibition curve with a large enough effect; inconclusive = small, poorly fitted or top-dose-only effect; inactive = flat fitted curve, though single readings scatter.

SMILES	TDP1 cell noCPT	DT40 TDP1 CPT	DRD3 agonist	IL1B secr inh	D3 antag	ClpP mod
O=C(C1CCCN(S(=O)(=O)Cc2ccccc2)C1)N1CCC(Cc2ccccc2)CC1 (centres undefined)	10µM*	16µM*	-1	-28	27	1%
COc1ccc(-n2c(SCc3ccc([N+](=O)[O-])cc3)nnc2-c2ccc(C)cc2)cc1	?	?	-29	-50*	?	-3%
Cc1ccc2nc(Cl)c3cc(C(=O)N(CCN(C)C)Cc4ccco4)sc3c2c1	?	-109%	-17	.	?	25µM*
O=C(NCc1n[nH]c(=S)n1-c1cccc(C(F)(F)F)c1)c1ccc(S(=O)(=O)N2CCCCC2)cc1	0%	-11%	-2	17	-28	.
O=C1c2ccccc2-c2onc3ccc(N4CCCC4)c1c23	26µM*	?	-8	?	?	-2%
Cc1ccc(C(C)C)c(OCC(=O)Nc2cccc(-c3nc4ncccc4o3)c2)c1	21µM*	21µM*	8	.	.	22µM*
Cc1ccnc2c(Cl)c(Cl)ccc12	-26%	-9%	.	.	.	0%
Oc1ccc(Cl)cc1-c1cc(C(F)(F)C(F)F)nc(-c2ccccc2)n1	16µM*	29µM*	0	14	34	0%
COc1ccc2c(Sc3ccccc3)c(C(=O)N3CCC(C)CC3)[nH]c2c1	?	21µM*	-11	.	.	1%
COc1ccc(CC2(CO)CCN(Cc3cnn(-c4ccccc4)c3)CC2)cc1	?	?	-19	-95*	?	.
Cc1cc(C)c(Cn2c(=O)n(Cc3ccccc3)c(=O)c3c(C)c(C)sc32)c(C)c1	-9%	-19%	-11	.	.	2%
C[C@H](CO)N1C[C@H](C)[C@@H](CN(C)C(=O)c2cnccn2)Oc2cc(C#CCC3CCCC3)ccc2S1(=O)=O	?	?	-7	-5	-61*	1%
CCOC(=O)C1CCCN(C(=O)Cn2nc(CC)n3c(cc4occc43)c2=O)C1 (centres undefined)	?	?	-11	.	.	-5%
CC(NC(=O)c1cccs1)c1nnc(SCc2ccc(Cl)cc2Cl)n1C (centres undefined)	16µM*	?	-4	-11	4	2%
Cc1ccc(S(=O)(=O)Nc2ccc(N3CCOCC3)cc2)cc1	-3%	-16%	-7	12	15	0%
O=c1cc(O)c2ccccc2n1Cc1ccccc1Cl	1%	-8%	4	19	4	-18%
COCc1c(C(=O)N2CCC(N(C)C)C2)cnn1-c1ncc2c(n1)-c1ccccc1CCC2 (centres undefined)	-6%	5%[9.04 µM]	.	.	.	.
Cc1cc(C)cc(NC(=O)CCCSc2nc3ccccc3[nH]2)c1	?	?	-11	?	-7	1%
CC(C)c1ccc(NC2CCCN(C(=O)CCn3cnnn3)C2)cc1 (centres undefined)	-3%	?	-9	-10	-10	-2%
O=C(c1cc(Cl)ccc1Cl)N1CCN(c2ccccn2)CC1	-11%	-15%	2	29	-20	-18%
COc1cccc(CNc2nc3cc(-c4ccccc4C)sc3c(=O)n2C)c1OC	23µM*	15µM*	3	?	27	-24%
O=C(CCN1C(=O)/C(=C\C=C\c2ccccc2)SC1=S)Nc1ccc(C(=O)O)cc1	4%	-3%	7	-55*	-9	0%
COc1cccc(/C=N/NC(=O)c2cccc([N+](=O)[O-])c2)c1OS(=O)(=O)c1ccccc1	16µM*	?	-1	-20	7	0%
COc1ccc(N/C(N)=N/c2nc(C)cc(=O)[nH]2)cc1	-3%	-10%	-2	21	-3	0%
CCCCC/C=C\C/C=C\C/C=C\C=C\[C@@H](O)CCCC(=O)O	-12%[0.628 µM]	5%[0.628 µM]	.	.	.	.
